Compound activity: PubChem, National Center for Advancing Translational Sciences (NCATS)
The list is not random: actives were taken first. Their share in the collection is about 19%.
IL-1B inflam inh = inhibitors of inflammasome signaling (IL-1 beta secretion); activity change, % at 57.5 µM; THP-1 LPS/ATP IL-1B secretion, AlphaLISA, 16 h; hits give low values; AID 743279; actives 4.7% (n = 360,000); in the data active means activity change below about -50%; inconclusive means mostly about -30% to -49%
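Secreted IL-1B measured by AlphaLISA bead assay after 16 h compound exposure of THP-1 cells; compounds (final up to 57.5 uM) added 1 h before LPS (250 ng/mL) and ATP (1.25 mM) stimulation; lower signal means less secretion.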
SW480 rereplic = induces DNA re-replication in SW480 colon adenocarcinoma cells; SW480 DNA re-replication, Hoechst DNA content imaging, 48 h; Potency, µM (titrated, usually from 46.1 µM), usual class: activators; actives 1.8% (n = 340,000); further: nearly all actives have a fitted effect of over 55% in size
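250 cells/well; 23 nL cpd via pin tool; 48 hr, 37 C, 5% CO2; Hoechst 40 min; imager read of total nuclear intensity, ex 405/em 500-530 nm.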
DT40 TDP1 CPT = growth inhibition of DT40 Tdp1-/-;hTDP1 cells with camptothecin (screen for TDP1 inhibitors). Potency, µM (titrated, usually from 46.2 µM), actives largely listed as inhibitors. AID 686979. chicken DT40 Tdp1-/-;hTDP1 cells + 20 nM CPT, ATP luminescence, 48 h. actives 12% (n = 420,000); further: nearly all actives have a fitted effect of over 55% in size
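Chicken DT40 Tdp1-/- cells stably complemented with human TDP1 were seeded at 400 cells/well in medium containing 20 nM camptothecin, exposed to pin-transferred compounds, and grown at 37 °C for at least 48 hr. Viability was read as ATP luminescence.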
BCR signal inh = blocks chronic active B-cell receptor signaling | Potency, µM (highest dose often 46.1 µM), actives largely listed as inhibitors | AID 493014 | actives 0.05% (n = 340,000) | ABC-DLBCL IkBa-CBG/CBR reporter, luminescence ratio, 4 h; active means well fitted inhibition curve with a large enough effect in the signal ratio, with a control signal flat, not every such curve was filed as active; inconclusive means small, poorly fitted or top-dose-only effect, or effect the other way, or a change in a side signal; the % refers to the signal ratio
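TMD8 human ABC-DLBCL cells with doxycycline-inducible IκBα–green luciferase fusion and unfused red luciferase, in 0.5% FBS medium; compounds up to 46 uM, 4 h at 37C. Green/red luminescence ratio, filter-overlap corrected, fitted to concentration-response curves.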
TDP1 cell noCPT = qHTS for Inhibitors of human tyrosyl-DNA phosphodiesterase 1 (TDP1): qHTS in cells in absence of CPT. actives 15% (n = 420,000). AID 686978, 2013. DT40 Tdp1-/- hTDP1 cells, no CPT, ATP luminescence, 48 h. Potency, µM (top dose mostly 46.2 µM), actives largely listed as inhibitors; further: nearly all actives have a fitted effect of over 55% in size
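DT40 Tdp1-/-;hTDP1 cells, no CPT (DMSO vehicle only), 400 cells/well; compounds pin-transferred; ≥48 hr, 37 °C; CellTiter-Glo 30 min RT dark, luminescence read.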
MCF10A rerep = DNA re-replication induction in MCF 10a cells | Potency, µM (series often up to 46.1 µM), actives largely listed as activators | MCF 10A DNA re-replication, Hoechst nuclear intensity, 48 h | actives 2.9% (n = 350,000); further: nearly all actives have a fitted effect of over 50% in size
A number is an active result; i = inactive; ? = inconclusive; nt = no result shown; [ ] = another dose, or the depositor's remark. Unless noted, the call rests on the fitted dose curve; in most records, active means well fitted curve in the direction sought with a large enough effect; inconclusive means small, poorly fitted or top-dose-only effect, or another doubt; inactive means no such curve, though single readings can be large; an effect the other way counts as inactive or inconclusive.

SMILES	IL-1B inflam inh	SW480 rereplic	DT40 TDP1 CPT	BCR signal inh	TDP1 cell noCPT	MCF10A rerep
Cc1ccc(C)c(N(CC(=O)NC2CCCC2)C(=O)c2oc(C(C)(C)C)cc2C)c1	?	i	8.2µM	?	9.2µM	i
Cc1cc(C)c2sc(N(CCCN(C)C)C(=O)c3ccc(S(=O)(=O)N4CCCc5ccccc54)cc3)nc2c1	-67	i	10µM	i	9.2µM	?
Cc1c(C(=O)NC2CCN(Cc3ccccc3)C2)oc2c(Cl)cccc12 (configuration not stated)	-88	?	?	i	i	16µM
O=C(c1ccccc1)N1CCN(c2ncnc3c2cnn3-c2ccccc2)CC1	i	i	23µM	i	21µM	i
CCOCCn1c(CN2CCN(c3cccc(Cl)c3)CC2)nc2c1c(=O)n(C)c(=O)n2C	i	i	7.31µM	i	5.17µM	i
O=c1c(-c2ccco2)nc2ccccc2n1C(c1ccccn1)c1nc2ccccc2[nH]1 (configuration not stated)	i	nt	?	nt	?	nt
Cc1cccc(C2NC(=O)c3c(sc(C)c3C)N2)c1O (configuration not stated)	i	i	i	i	i	i
CCOC1=C2CN(S(=O)(=O)c3ccc(C)cc3)[C@H](c3ccccc3)C[C@@H]2N(S(=O)(=O)c2ccc(C)cc2)[C@H](c2cccs2)C1	i	nt	i	nt	i	nt
Cc1c(Cl)cccc1NC(=O)CSc1ncnc2c1cnn2CCc1ccccc1	i	i[9.22 µM]	i	i	?	10µM
O=C(NCCc1csc(-c2cccnc2)n1)c1ccc(Br)o1	i	i	?	?	18µM	i
C=CCNc1cc(=O)n(Cc2ccccc2)c(=O)[nH]1	i	i	?	nt	18µM	i
CCCS(=O)(=O)c1c(S(=O)(=O)CCC)c2c(C)cccn2c1C(=O)N/N=C/c1cc(O)cc(O)c1	i	6.5µM	0.82µM	?	15µM	?
FC(F)(F)c1ccc(Cl)c(NC(=S)N/N=C/c2ccccc2Cl)c1	i	i	?	i	?	i
O=C1CCCCC1(CCc1ccncc1)CCc1ccncc1	i	i	18.4µM	nt	11.6µM	?
Cc1cc(Br)c(NC(=O)COn2nnc3ccc(S(C)(=O)=O)cc32)c(Br)c1	-65	i	i	i	i	i
Cc1ccc(Nc2nc(N)c([N+](=O)[O-])c(N3CCC(C)CC3)n2)cc1C	-79.6	?	?	?	?	i
c1coc(CSc2ncnc3c2oc2ccccc23)c1	i	i	i	?	8.2µM	i
CN(C)C/C=C/C(=O)Nc1cccc(-c2c[nH]c3ncnc(Oc4ccc(NC(=O)CC(=O)Nc5ccc(F)cc5)cc4F)c23)c1	-90	i	i	i	i	?
CC(=O)N1CCC[C@H]1C(=O)NCC1Cc2cc(F)cc(-c3ccc(F)c(C)c3)c2O1 (some centres not stated)	nt	nt	i[9.04 µM]	nt	i	nt
O=C(Cn1nnc(-c2ccccc2NC(=O)c2ccco2)n1)Nc1ccccc1	i	?	i	?	?	?
CCn1c(CN2CCN(C(c3ccccc3)c3ccccc3)CC2)nc2c1c(=O)n(C)c(=O)n2C	i	i	?	?	?	i
CC1=NN(C(=O)Cc2ccc([N+](=O)[O-])cc2)C(O)(c2ccccc2)C1 (configuration not stated)	i	?	4.11µM	i	5.17µM	i
COc1cc(C(=O)Nc2nc3ccccc3s2)ccc1OCc1c(C)noc1C	i	16µM	?	?	?	?
CN(C)CCCNC(=O)/C(=C\C=C\c1ccccc1)NC(=O)c1ccc([N+](=O)[O-])cc1	-56.8	?	i	i	?	i
O=C1CC(Sc2nnnn2C2CCCCC2)C(=O)N1c1ccccc1 (configuration not stated)	i	i	2.9µM	i	4.1µM	i
SMILES	IL-1B inflam inh	SW480 rereplic	DT40 TDP1 CPT	BCR signal inh	TDP1 cell noCPT	MCF10A rerep
COCCN(C(=S)Nc1ccc(Cl)cc1OC)C1CCN(C(C)=O)CC1	i	i	?	i	i	i
COc1ccc(NC(=O)CN2C(=O)COc3ccc(S(=O)(=O)Nc4ccccc4)cc32)cc1	nt	nt	i	nt	i	nt
CN(C)c1ccc(N=c2sc3ccccc3n2C)cc1	-51	?	i	?	i	i
COc1cc(C(C)=O)ccc1OCC(=O)Nc1ccc(C)c(S(=O)(=O)N2CCCCCC2)c1	-59	i	8.2µM	i	16µM	i
COCCNC(=O)c1c(C)oc2nc(C)nc(N3CCOCC3)c12	nt	nt	i	nt	i	nt
CC(=O)OCC1OC(n2cc(F)c(=O)[nH]c2=O)C(OC(C)=O)C1OC(C)=O (configuration not stated)	i	?	8.2µM	nt	5.17µM	?
CCOc1ccc(C(=O)NCCNC(=O)c2ccc(OCC)cc2)cc1	i	i	i	i	i	i
COc1ccc(OC)c(C2SCCN2S(=O)(=O)c2cccc(C(F)(F)F)c2)c1 (configuration not stated)	?	i	16µM	i	?	i
CN1CCN(c2nc(C(N)=O)cc(-c3ccccc3)n2)CC1	-57.4	i	i	i	i	?
COc1ccc(CC(=O)NNC(=O)c2ccco2)cc1	i	i	i	i	i	i
Cc1cccc(N2CCN(S(=O)(=O)c3ccc4c(c3)NC(=O)CS4)CC2)c1C	i	i	?	?	?	i
COc1ccccc1-n1cc(-c2ccccc2)c2c(=S)nc[nH]c21	i	i	i	i	?	?
CC(=O)c1ccc(NC(=O)CSc2nc(C3CCCC3)nc3c2c(=O)n(C)c(=O)n3C)cc1	nt	nt	5.17µM	nt	5.17µM	nt
O=C(N/N=C/c1ccc(N2CCOCC2)c([N+](=O)[O-])c1)c1ccc(F)cc1	i	i	i	i	?	i
CN(C)c1nc(=NCc2ccco2)ss1	-89	i	0.15µM	?	0.037µM	21µM
OC(c1ccc(Cl)cc1)c1ncc(-c2ccccc2F)[nH]1 (configuration not stated)	i	nt	i	nt	?	nt
COc1ccc(CN=C2NN=C(c3ccccc3)CS2)cc1	i	?	i	?	?	?
Cc1cccc(N(CC(=O)NCCSc2ccccn2)S(=O)(=O)c2ccccc2)c1	i	i	?	i	15µM	i
O=C(NCCC(=O)N1CCC2(CC1)NCCc1[nH]cnc12)c1cccc(Br)c1	i	i	i	i	i	i
CN(c1ccc(OCCOc2ccccc2Cl)cc1)S(=O)(=O)c1ccccc1	i	?	?	i	2.9µM	i
N#C/C(=C\c1ccc(OCc2ccc(Cl)cc2Cl)cc1)c1nc2ccccc2[nH]1	nt	nt	16.4µM	nt	20.6µM	nt
CN(C)CC[C@@H](c1ccc(Cl)cc1)c1ccccn1	-110	i	i	nt	i	i
CCOC(=O)C1CCCN(Cc2cn3c(-c4cccc(Br)c4)nnc3s2)C1 (configuration not stated)	nt	nt	i	nt	?	nt
